# Source: PubChem BioAssay (EPA / NIEHS)
# Calls of active or inactive are those of the source. Rule for the calls: active = hit-call score of the fitted dose curve at least 0.9, where 1 is the maximum; inactive = score below 0.9. *1 amine or outer side, *2 acyl side, *3 side chain or, on linkers, in order; H or OH if unused. Where a SMILES comes first, the peptide text is derived from it. Bridges are numbered along the chain shown (N, C = ends). Roman numbers before positions name the chains, in order. [ ]: non-standard residue; d: D form. Actinocin(9to1) = Cc1c2oc3c(C)ccc(C(=O)[*:1])c3nc-2c(C(=O)[*:2])c(N)c1=O; NMeV = CN[C@H](C(=O)O)C(C)C; Sar = CNCC(=O)O
# System: SRY-box transcription factor 17 (SOX17) Protein Expression, Deisenroth Lab, SOX17 (gene 64321)
# Experiment: CCTE_Deisenroth_DEVTOX-GLR_legacy_Sox17: (Legacy) CCTE's DevTox GLR-Endo Assay Evaluation of SRY-box transcription factor 17 (SOX17) Protein Expression, Deisenroth Lab (AID 2284341)
# Settings: actives raise or lower the signal
# Experimental: CCTE_Deisenroth_DEVTOX-GLR_legacy assay is a cell-based, multiplex-readout assay that uses RUES2-GLR, a human pluripotent cell line, with measurements taken at 48 hours after chemical dosing in a 384-well microplateCCTE_Deisenroth_DEVTOX-GLR_legacy_Sox17 is one of 4 assay components calculated from the CCTE_Deisenroth_DEVTOX-GLR_legacy assay and it measures an increase in the percentage of cells in an endoderm state. It is designed to make measurements of inducible reporter a form of fluorescent protein induction as detected with optical fluorescence microscopy. Percentage Sox17+ cells are determined by calculating the number of Sox17+ cells divided by cell count. A cell is Sox17+ if the cell Sox17 mean intensity is 5x BMAD above the pluripotent control median cell Sox17 mean. The assay endpoints were analyzed with bidirectional fitting relative to 0.2% DMSO control in the CCTE_Deisenroth_DEVTOX-GLR_Endo assay.Data from the assay component CCTE_Deisenroth_DEVTOX-GLR_legacy_Sox17 was analyzed into 1 assay endpoint. This assay endpoint, CCTE_Deisenroth_DEVTOX-GLR_legacy_Sox17, was analyzed with bidirectional fitting relative to DMSO as the negative control and baseline activity. Using a type of inducible reporter, gain or loss-of-signal activity can be used to understand changes in gene expression. Furthermore, this assay endpoint can be referred to as a primary readout, because this assay has produced multiple assay endpoints where this one serves as a measure of endoderm differentiation. To generalize the intended target to other relatable targets, this assay endpoint is annotated to the transcription factor intended target family, where the subfamily is SRY-related HMG-box.
# All assay protocols are aligned to the DevTox GLR-Endo assay workflow. Cells are seeded into 384-well microplates for 24 hours prior to initiating differentiation in defined media for a total duration of 48 hours. A total of two chemical exposures are administered in 24-hour intervals during the 48-hour differentiation period. At the assay termination point, cells are fixed and stained with a fluorescent dye demarcating the nucleus. High-content imaging is used to acquire brightfield and fluorescent channel images across 5 fields per well. Cell identification and mean biomarker fluorescence intensities are calculated with image analysis software to determine the total cell counts for viability assessment and the biomarker expression frequency for each lineage-dependent assay. A typical experimental design tests a 10-point concentration series (1 nM - 200 uM) for 28 compounds in single technical replicate. Assay plate controls include non-differentiated pluripotent cells (baseline control), lineage-specific differentiated cells (differentiation control), and DMSO solvent exposed differentiated cells (solvent control). Experiments typically comprise a minimum of four experimental replicates (n=4).
row,Compound,AC50
1,"Cc1c2oc3c(C)ccc(C(=O)N[C@@H]4C(=O)N[C@H](C(C)C)C(=O)N5CCC[C@H]5C(=O)N(C)CC(=O)N(C)[C@@H](C(C)C)C(=O)O[C@@H]4C)c3nc-2c(C(=O)N[C@@H]2C(=O)N[C@H](C(C)C)C(=O)N3CCC[C@H]3C(=O)N(C)CC(=O)N(C)[C@@H](C(C)C)C(=O)O[C@@H]2C)c(N)c1=O (I: T[dV]P[Sar][NMeV] / II: T[dV]P[Sar][NMeV]; ester I:1-I:C, II:1-II:C; linker I:N-II:N via Actinocin(9to1))",0.000544 µM (active)
2,Cc1nc(Nc2ncc(C(=O)Nc3c(C)cccc3Cl)s2)cc(N2CCN(CCO)CC2)n1,0.811 µM (active)
3,COc1cc2ncnc(Nc3ccc(F)c(Cl)c3)c2cc1OCCCN1CCOCC1,5.74 µM (active)
4,Cc1ccc(NC(=O)c2ccc(CN3CCN(C)CC3)cc2)cc1Nc1nccc(-c2cccnc2)n1,16.5 µM (active)
5,O=c1[nH]c(=O)n([C@H]2C[C@H](O)[C@@H](CO)O2)cc1Br,0.857 µM (active)
6,CCCCCN=C(N)N/N=C/c1c[nH]c2ccc(OC)cc12,5.47 µM (active)
7,Nc1cccc2c1CN(C1CCC(=O)NC1=O)C2=O (stereo not given),0.328 µM (active)
8,O=C1Cc2cc(CCN3CCN(c4nsc5ccccc45)CC3)c(Cl)cc2N1,3.91 µM (active)
9,COc1cc2c(Nc3ccc(Br)cc3F)ncnc2cc1OCC1CCN(C)CC1,4.92 µM (active)
10,CCN(CC)CCNC(=O)c1c(C)[nH]c(/C=C2\C(=O)Nc3ccc(F)cc32)c1C,0.623 µM (active)
11,CNC(=O)c1cc(Oc2ccc(NC(=O)Nc3ccc(Cl)c(C(F)(F)F)c3)cc2)ccn1,0.609 µM (active)
12,CC1=C(/C=C/C(C)=C/C=C/C(C)=C\C(=O)O)C(C)(C)CCC1,0.159 µM (active)
13,Cc1nc2sccn2c(=O)c1CCN1CCC(=C(c2ccc(F)cc2)c2ccc(F)cc2)CC1,11 µM (active)
14,CN1CCN2c3ccccc3Cc3ccccc3C2C1 (stereo not given),34.3 µM (active)
15,O=C(c1ccc(F)cc1)C1CCN(CCn2c(=O)[nH]c3ccccc3c2=O)CC1,39.9 µM (active)
